Several values for one entry are separate records, joined by “and”; a condition that tells them apart may be missing. Identical values can stand only once. Records with an inconclusive call do not appear. Activity calls are given as the source filed them. Unless noted, calls follow the shape of the full dose curve.
Columns and labels:
[1] = target: Voltage-gated inwardly rectifying potassium channel KCNH2 (Homo sapiens) (UniProt Q12809); assay: qHTS Assay for Small Molecule Inhibitors of the Human hERG Channel Activity (AID 588834; active = well fitted curve in the direction sought with a large enough effect; an effect the other way counts as inactive or inconclusive;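 also: lower thallium flux fluorescence means stronger hERG block; nearly all actives have a fitted effect of over 50% in size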; also: potency is read from the fitted curve at half-maximal effect)
Summary of the method: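 In hERG-transduced U2OS cells, dye-loaded for 1 hr at room temperature in dark, test compounds incubated 10 min at 37 °C before thallium stimulation. AC50 values derived by Hill modelling of concentration-response.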

[2] = qHTS assay for small molecule agonists of retinoid X receptor alpha signaling (AID 588544); details: HEK293T RXRa-UAS-bla, beta-lactamase reporter, 18 h; 530 nm emission
[3] = target: Retinoic acid receptor RXR-alpha (Homo sapiens) (UniProt P19793); assay: as above
[4] = target: Thyroid hormone receptor beta (Homo sapiens) (UniProt P10828); assay: qHTS assay for small molecule agonists of thyroid hormone receptor beta signaling (AID 588545)
Summary of the method: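 In this cell-based screen, titrated compounds act on HEK 293 cells held in medium with 2% charcoal/dextran FBS, NEAA and pyruvate for 18 hrs at 37 C. Responses are expressed relative to T3 (10 nM) as 100% and basal DMSO as 0%.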

[5] = qHTS assay for small molecule antagonists of retinoid X receptor alpha signaling (AID 588546; active = well fitted inhibition curve with a large enough effect in the signal ratio, with a control signal flat, not every such curve was filed as active; the % refers to the signal ratio; also: potency is read from the fitted curve at half-maximal effect;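 as to max response: cells stimulated with 9-cis-retinoic acid as agonist; % is scaled to controls: 0 for no effect and ±100 for the full control effect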); details: HEK293T RXRa-UAS-bla, beta-lactamase ratio, antagonist mode; measured here: W530 green channel, cytotoxicity proxy
Summary of the method: (§1)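 Beta-lactamase reporter inhibition, read as CCF4 fluorescence ratio (ex 405, em 460/530 nm) after 2 h at RT. HEK293T UAS-bla cells, 2500/well, were stimulated with 9-cis-RA at 500 or 100 nM final alongside test compound for 18 h at 37 C.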

[6] = target: Retinoic acid receptor RXR-alpha (Homo sapiens) (UniProt P19793); assay: as above; details: HEK293T RXRa-UAS-bla, beta-lactamase ratio, antagonist mode
Summary of the method: as §1

[7] = target: Thyroid hormone receptor beta (Homo sapiens) (UniProt P10828); assay: qHTS assay for small molecule antagonists of thyroid hormone receptor beta signaling (AID 588547; active = well fitted inhibition curve with a large enough effect in the signal ratio, with a control signal flat, not every such curve was filed as active; the % refers to the signal ratio;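 also: cells stimulated with 0.4 nM T3 agonist during compound exposure; series mostly up to about 77 µM; % is scaled to controls: 0 for no effect and ±100 for the full control effect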); details: TR-UAS-bla HEK293, beta-lactamase ratio, antagonist mode, 18 h
Summary of the method: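 TR-UAS-bla GripTite HEK293 cells in 2% charcoal/dextran FBS medium were preincubated 4 h at 37 C, given compound (0.59 nM to 92 uM) plus 0.4 nM T3 (final) for 18 h, then CCF4 for 2 h at RT; Hill fit gave IC50.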

[8] = target: Luciferin 4-monooxygenase (Photinus pyralis) (UniProt P08659); assay: Biochemical firefly luciferase enzyme assay for NPC (AID 624030; active = well fitted curve in the direction sought with a large enough effect; an effect the other way counts as inactive or inconclusive;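 also: purified P. pyralis luciferase at 10 nM with luciferin and ATP substrate; series mostly up to about 59 µM; 0% = DMSO and -100% = full luciferase inhibition by PTC124 control; nearly all actives have a fitted effect of over 70% in size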)
Summary of the method: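 Counter-screen for direct inhibition of the luciferase enzyme by approved-drug library compounds, run at 10 nM enzyme in 50 mM Tris acetate (final). Luminescence was read within 5 min of enzyme-buffer addition and normalized to PTC124 versus DMSO (0%).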

[9] = S16 Schwann cell PMP22 intronic element beta-lactamase assay (AID 624044);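 also: 0% = DMSO and -100% = potassium clavulanate positive control; nearly all actives have a fitted effect of over 15% in size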
Summary of the method: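 Beta-lactamase reporter under a PMP22 intronic regulatory element in stable S16 rat Schwann cells; 24 h compound exposure. 460 nm blue signal normalized between DMSO (0%) and potassium clavulanate, with 535 nm FRET tracking viability; curves classed by r2 and response.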

[10] = target: Vitamin D3 receptor (Homo sapiens) (UniProt P11473); assay: qHTS assay for small molecule antagonists of vitamin D receptor signaling (AID 588541);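 also: receptor activated by calcitriol during compound treatment; series mostly up to about 77 µM; % is scaled to controls: 0 for no effect and ±100 for the full control effect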
Summary of the method: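 VDR-UAS-bla HEK293T cells (2000/well, 2% charcoal-stripped FBS) were treated with titrated compounds plus 1-alpha,25-dihydroxyvitamin D3 (50 nM or 3 nM final) for 16 h at 37 C. CCF4 beta-lactamase fluorescence was read; Hill fits gave IC50.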

[11] = target: Vitamin D3 receptor (Homo sapiens) (UniProt P11473); assay: qHTS assay for small molecule agonists of vitamin D receptor signaling (AID 588543);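 also: 0% = DMSO basal and 100% = reference agonist control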
Summary of the method: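 GeneBLAzer VDR-UAS-bla HEK293T cells in 2% charcoal-stripped FBS medium were dosed with compound titrations for 16 h at 37 °C; CCF4 β-lactamase readout (405 nm ex, 460/530 nm em). EC50 and efficacy from Hill fits, normalized to 50 nM calcitriol (100%) and DMSO (0%).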

[12] = S16 Schwann cell viability assay (CellTiter-Glo assay) (AID 624031; active = well fitted curve in the direction sought with a large enough effect; an effect the other way counts as inactive or inconclusive;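 also: cellular ATP luminescence as a viability measure; series mostly up to about 58 µM; plate controls were DMSO-treated cells for no effect and cell-free wells for full effect; nearly all actives have a fitted effect of over 70% in size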)
Summary of the method: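 This viability control uses native rat S16 Schwann cells grown in DMEM plus 10% FBS. After a 24 h compound treatment at 37 °C, CellTiter-Glo luminescence reports ATP content, scaled against DMSO-treated and cell-free wells.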

[13] = S16 Schwann cell PMP22 intronic element firefly luciferase assay (AID 624032; active = well fitted curve in the direction sought with a large enough effect; an effect the other way counts as inactive or inconclusive; also: nearly all actives have a fitted effect of over 30% in size; also: potency is read from the fitted curve at half-maximal effect)
Summary of the method: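 Rat S16 Schwann cells stably carrying a PMP22 intronic element-driven Fluc reporter were seeded overnight, then exposed to compounds for 24 h at 37 °C. Luminescence was normalized to PTC124 (positive control) and DMSO (0% activity).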

[14] = target: Peroxisome proliferator-activated receptor gamma (Homo sapiens) (UniProt P37231); assay: qHTS assay for small molecule antagonists of peroxisome proliferator-activated receptor gamma signaling (AID 588537; active = well fitted inhibition curve with a large enough effect in the signal ratio, with a control signal flat, not every such curve was filed as active; the % refers to the signal ratio;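 also: reporter cells co-stimulated with 50 nM rosiglitazone agonist during compound treatment; % of control where 0% means no effect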)
Summary of the method: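 HEK293 cells, PPAR-gamma-UAS-bla, 3000/well. Pre-incubation 6-6.5 h, 37 C. Compound titration with rosiglitazone 50 nM final, 16 h. CCF4 dye, 2 h RT, dual-emission fluorescence.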

Luciferin 4-monooxygenase (Photinus pyralis), sequence (P08659 whole entry, looked up): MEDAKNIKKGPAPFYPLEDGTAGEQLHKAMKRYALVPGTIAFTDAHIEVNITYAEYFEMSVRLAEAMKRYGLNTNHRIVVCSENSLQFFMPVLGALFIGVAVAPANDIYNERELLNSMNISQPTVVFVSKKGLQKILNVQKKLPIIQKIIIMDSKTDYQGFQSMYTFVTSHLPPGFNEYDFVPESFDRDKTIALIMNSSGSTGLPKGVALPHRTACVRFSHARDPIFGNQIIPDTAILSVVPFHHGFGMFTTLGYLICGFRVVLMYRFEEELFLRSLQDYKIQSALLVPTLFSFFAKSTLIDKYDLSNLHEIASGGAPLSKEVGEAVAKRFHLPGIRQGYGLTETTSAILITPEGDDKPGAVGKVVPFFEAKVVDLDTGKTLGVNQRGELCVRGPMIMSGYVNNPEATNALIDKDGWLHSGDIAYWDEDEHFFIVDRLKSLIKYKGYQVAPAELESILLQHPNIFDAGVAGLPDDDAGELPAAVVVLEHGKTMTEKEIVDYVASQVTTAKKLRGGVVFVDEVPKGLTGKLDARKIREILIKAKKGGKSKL
Thyroid hormone receptor beta (Homo sapiens), sequence (P10828 whole entry, looked up): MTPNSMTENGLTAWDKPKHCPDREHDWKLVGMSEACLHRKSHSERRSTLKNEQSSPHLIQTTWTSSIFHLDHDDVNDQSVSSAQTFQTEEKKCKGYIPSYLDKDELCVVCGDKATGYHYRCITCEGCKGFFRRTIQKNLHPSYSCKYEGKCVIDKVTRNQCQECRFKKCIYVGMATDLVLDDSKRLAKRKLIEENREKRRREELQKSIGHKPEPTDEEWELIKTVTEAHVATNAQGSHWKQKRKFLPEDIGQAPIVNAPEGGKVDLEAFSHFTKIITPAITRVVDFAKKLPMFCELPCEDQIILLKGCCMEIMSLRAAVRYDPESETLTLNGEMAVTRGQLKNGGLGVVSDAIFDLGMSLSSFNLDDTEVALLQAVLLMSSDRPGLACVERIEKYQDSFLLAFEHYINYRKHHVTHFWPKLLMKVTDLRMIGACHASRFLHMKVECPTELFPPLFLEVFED
Voltage-gated inwardly rectifying potassium channel KCNH2 (Homo sapiens), sequence (Q12809 whole entry, looked up): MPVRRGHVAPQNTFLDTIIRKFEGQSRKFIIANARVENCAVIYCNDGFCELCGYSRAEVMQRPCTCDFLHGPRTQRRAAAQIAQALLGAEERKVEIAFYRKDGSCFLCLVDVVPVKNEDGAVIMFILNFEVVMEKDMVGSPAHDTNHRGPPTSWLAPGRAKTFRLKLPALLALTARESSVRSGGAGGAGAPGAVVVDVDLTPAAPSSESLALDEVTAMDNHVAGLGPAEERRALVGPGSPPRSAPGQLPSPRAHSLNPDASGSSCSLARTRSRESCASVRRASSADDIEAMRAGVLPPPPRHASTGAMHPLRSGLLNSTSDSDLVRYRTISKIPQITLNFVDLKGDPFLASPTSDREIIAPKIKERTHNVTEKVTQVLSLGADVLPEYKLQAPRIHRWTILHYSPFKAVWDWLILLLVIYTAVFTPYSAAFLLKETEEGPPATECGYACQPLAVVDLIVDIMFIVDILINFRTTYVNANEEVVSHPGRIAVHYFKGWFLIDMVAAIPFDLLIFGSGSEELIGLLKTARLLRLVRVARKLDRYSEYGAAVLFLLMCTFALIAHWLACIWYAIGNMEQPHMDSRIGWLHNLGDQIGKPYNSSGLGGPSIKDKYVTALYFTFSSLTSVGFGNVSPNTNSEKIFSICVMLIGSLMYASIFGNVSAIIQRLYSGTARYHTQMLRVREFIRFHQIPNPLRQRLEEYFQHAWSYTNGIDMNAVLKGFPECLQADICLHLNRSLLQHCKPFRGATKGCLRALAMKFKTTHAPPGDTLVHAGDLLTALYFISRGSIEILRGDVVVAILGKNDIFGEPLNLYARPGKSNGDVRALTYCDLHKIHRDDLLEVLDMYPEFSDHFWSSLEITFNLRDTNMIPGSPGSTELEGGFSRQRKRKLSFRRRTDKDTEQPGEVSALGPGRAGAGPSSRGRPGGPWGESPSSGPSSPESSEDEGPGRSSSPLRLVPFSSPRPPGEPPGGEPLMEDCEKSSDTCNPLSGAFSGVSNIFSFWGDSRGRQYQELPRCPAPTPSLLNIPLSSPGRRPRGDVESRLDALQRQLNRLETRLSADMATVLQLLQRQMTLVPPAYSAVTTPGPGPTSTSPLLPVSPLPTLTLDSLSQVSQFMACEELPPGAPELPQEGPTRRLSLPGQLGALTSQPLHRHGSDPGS
Peroxisome proliferator-activated receptor gamma (Homo sapiens), sequence (P37231 whole entry, looked up): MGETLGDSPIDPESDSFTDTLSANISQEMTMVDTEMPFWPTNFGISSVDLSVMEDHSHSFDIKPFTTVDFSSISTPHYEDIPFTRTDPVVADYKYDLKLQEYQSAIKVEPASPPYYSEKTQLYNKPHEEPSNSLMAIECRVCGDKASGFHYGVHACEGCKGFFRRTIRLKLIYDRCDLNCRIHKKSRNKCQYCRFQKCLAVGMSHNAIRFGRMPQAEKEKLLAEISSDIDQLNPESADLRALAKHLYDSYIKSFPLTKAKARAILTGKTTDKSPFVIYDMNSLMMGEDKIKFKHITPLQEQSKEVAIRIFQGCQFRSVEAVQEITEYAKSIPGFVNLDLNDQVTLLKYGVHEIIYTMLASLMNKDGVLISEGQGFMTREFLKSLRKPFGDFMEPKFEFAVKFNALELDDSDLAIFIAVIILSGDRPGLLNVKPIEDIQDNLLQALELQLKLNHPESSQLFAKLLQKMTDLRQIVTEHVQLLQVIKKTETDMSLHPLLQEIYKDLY
Retinoic acid receptor RXR-alpha (Homo sapiens), sequence (P19793 whole entry, looked up): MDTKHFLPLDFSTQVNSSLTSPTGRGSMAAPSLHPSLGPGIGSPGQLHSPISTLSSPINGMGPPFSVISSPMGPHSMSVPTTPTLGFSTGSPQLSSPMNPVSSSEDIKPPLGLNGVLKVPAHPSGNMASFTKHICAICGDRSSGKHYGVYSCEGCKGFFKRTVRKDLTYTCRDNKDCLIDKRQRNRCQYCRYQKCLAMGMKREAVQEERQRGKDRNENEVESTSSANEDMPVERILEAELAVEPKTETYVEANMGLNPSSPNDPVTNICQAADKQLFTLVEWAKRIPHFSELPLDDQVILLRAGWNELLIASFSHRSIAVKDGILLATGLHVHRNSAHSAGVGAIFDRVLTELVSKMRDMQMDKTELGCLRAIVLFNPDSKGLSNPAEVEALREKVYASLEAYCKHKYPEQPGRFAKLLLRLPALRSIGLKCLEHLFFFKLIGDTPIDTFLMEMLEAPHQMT
Vitamin D3 receptor (Homo sapiens), sequence (P11473 whole entry, looked up): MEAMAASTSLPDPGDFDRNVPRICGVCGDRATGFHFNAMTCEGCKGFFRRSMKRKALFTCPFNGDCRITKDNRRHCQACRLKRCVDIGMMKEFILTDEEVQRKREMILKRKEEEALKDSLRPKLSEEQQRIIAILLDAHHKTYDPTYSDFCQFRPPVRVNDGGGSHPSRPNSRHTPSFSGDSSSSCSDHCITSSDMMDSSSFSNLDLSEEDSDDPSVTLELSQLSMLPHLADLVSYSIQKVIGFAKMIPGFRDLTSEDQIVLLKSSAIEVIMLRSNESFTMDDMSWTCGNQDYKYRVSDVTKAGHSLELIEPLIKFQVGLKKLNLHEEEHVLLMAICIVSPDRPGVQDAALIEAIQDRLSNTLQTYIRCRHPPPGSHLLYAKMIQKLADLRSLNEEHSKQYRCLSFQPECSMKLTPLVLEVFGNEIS

CC[C@@H](C(=O)O)[C@@H]1O[C@@H]([C@@H](C)[C@H](O)[C@H](C)C(=O)[C@H](CC)[C@H]2O[C@]3(C=C[C@@H](O)[C@]4(CC[C@@](C)([C@H]5CC[C@](O)(CC)[C@H](C)O5)O4)O3)[C@H](C)C[C@@H]2C)[C@@H](C)C[C@@H]1C
inactive: Potency [1]

CCCCCCCC/C=C\CCCCCCCC(=O)O
inactive: outcome [3] | outcome [4] | max response [6] 31.8% and 3.81% | activity change % (negative = inhibition) [7] -12.5% | Potency [1] | Potency [8] | Potency [9]
-22.4% and -10.3%: max response [2]
-6.26% and -12.6%: max response [5]

CCCC(=O)O[C@]1(C(=O)COC(C)=O)CC[C@H]2[C@@H]3C[C@H](F)C4=CC(=O)C=C[C@]4(C)[C@@]3(F)[C@@H](O)C[C@@]21C
inactive: Potency [1]

CC(=O)O[C@]1(C(C)=O)CC[C@H]2[C@@H]3CCC4=CC(=O)CC[C@]4(C)[C@@]3(F)[C@@H](O)C[C@@]21C
inactive: Potency [1]

OCC(S)CS (stereo not drawn)
inactive: Potency [1]

CCC(=O)O[C@]1(C(=O)CCl)[C@@H](C)C[C@H]2[C@@H]3C[C@H](F)C4=CC(=O)C=C[C@]4(C)[C@@]3(F)[C@@H](O)C[C@@]21C
inactive: Potency [1]

CN=C(NC#N)Nc1ccc(C2=NNC(=O)C[C@@H]2C)cc1
inactive: Potency [1]

CCCCCCCC(=O)O
-6.98% and -8.84%: max response [5]
inactive: outcome [10] | outcome [11] | outcome [3] | outcome [4] | max response [6] 18.1% and 2.05% | activity change % (negative = inhibition) [7] 8.96% and 0.409% | Potency [1] | Potency [8] | Potency [12] | Potency [13]
23.4% and -6.86%: max response [2]

CCOc1ccc2c(c1)C(C)=CC(C)(C)N2
inactive: outcome [4] | activity change % (negative = inhibition) [7] 8.54% | Potency [1] | Potency [8] | Potency [13] | Potency [9]

CCCCC/C=C\C/C=C\CCCCCCCC(=O)O
inactive: outcome [14] | outcome [10] | outcome [11] | outcome [3] | outcome [4] | max response [6] 12.5% | activity change % (negative = inhibition) [7] 8.73% and 0.41% | Potency [1] | Potency [8] | Potency [13] | Potency [9]
2.1%: max response [5]
-2.55%: max response [2]

CC(C)(C)NC(=O)[C@@H]1C[C@@H]2CCCC[C@@H]2CN1C[C@@H](O)[C@H](Cc1ccccc1)NC(=O)[C@H](CC(N)=O)NC(=O)c1ccc2ccccc2n1
9.91%: max response [5]
inactive: outcome [10] | outcome [4] | Potency [8] | Potency [12]
active: Potency [6] 22.4 µM | Potency [1] 35.5 µM | Potency [13] 12.8 µM

Cc1ccccc1
-1.14% and 7.93%: max response [2]
-4.05% and 9.42%: max response [5]
inactive: outcome [14] | outcome [10] | outcome [11] | outcome [3] | outcome [4] | max response [6] -5.8% and 14.2% | Potency [1] | Potency [8]

CCOC(C)=O
inactive: outcome [14] | outcome [10] | outcome [11] | outcome [3] | outcome [4] | activity change % (negative = inhibition) [7] -2.37% | Potency [1] | Potency [8] | Potency [12] | Potency [13] | Potency [9]
-19.8%: max response [2]

CC1=C(/C=C/C(C)=C/C=C/C(C)=C/CO)C(C)(C)CCC1
23.5% and 17%: max response [5]
inactive: outcome [10] | outcome [11] | outcome [4] | max response [6] -17.7% and -18.6% | activity change % (negative = inhibition) [7] 7.96% and 4.62% | Potency [8]

C[C@H]1C[C@H]2[C@@H]3CCC4=CC(=O)C=C[C@]4(C)[C@@]3(F)[C@@H](O)C[C@]2(C)[C@@]1(O)C(=O)CO
inactive: outcome [10] | outcome [4] | max response [6] -12.7% | Potency [1] | Potency [8] | Potency [13] | Potency [9]
8.66%: max response [5]

CCC1OC(=O)C[C@@H](O)[C@H](C)[C@@H](O[C@@H]2O[C@H](C)C[C@H](N(C)C)[C@H]2O)[C@@H](CC=O)C[C@@H](C)C(=O)/C=C/[C@]2(C)OC2C1C (stereo partly drawn)
inactive: Potency [1]

IC(I)I
-9.02% and 2.26%: max response [5]
inactive: outcome [14] | outcome [3] | outcome [4] | max response [6] 21.1% and -13.8% | activity change % (negative = inhibition) [7] 1.7% and 9.81% | Potency [1] | Potency [12] | Potency [13] | Potency [9]
19.8%: max response [2]

Source: PubChem BioAssay (NCATS)
